Paper PMC12864922, “TDP-43 directly inhibits mRNA accumulation in neurites through modulation of mRNA stability”
Over roughly 9,900 sequences, “r (bound/input frequency ratio)” has its median near 0.7; the highest 2% begin near 6.5. The list comes from a sample in which the highest values are over-represented; it also holds similar and randomly drawn sequences.

B1: ENSMUSG00000061578.1085|Ksr2|91:95 (ssRNA)
RNA: GGGAGUUCUACAGUCCGACGAUCGCUUCGAUAUCCGCAUGCUAGAUUCUAUCCAGUGGCCAGCAAUACCCAAAAGCAGCCAACCAUGAAAAUAGAGGUUUGUAAUGUACAGAAGGCUGGGGGAGCUUUCAGGGCACACGCCAGUUAUGUACAGAUGUGAAGCUGAGGUCUGAAGGAAAUGGAGGAAGUAGGAAGAUCAGACUGGUUGAAUUAGAAGUCUGUCACUCUAGGUGCUAAGUGACCUUGGACCCAGUCAGUUCUUGGAUUUCUGUUGUAGCCCAGGCUAGCCUCGAACCCUUGAUCCCUCUUGCGGUCGCACUAGUGUGGAAUUCUCGGGUGUCAAGG
B2: ENSMUSG00000058297.28|Spock2 (ssRNA)
RNA: GGGAGUUCUACAGUCCGACGAUCGCUUCGAUAUCCGCAUGCUACCUGGACAACAGCAGGCAACUUAGCAAAUGGAUCCGGAAGUCAGUGCGGAGGACCCUGGCUCCAGUGGGGGAGGACUGGGGAGUGUGGCUUGUGUGUAUGUGUGAUAUGAGAUGUGUGUGUAUGAUGUGAGAUGUGAGUGUGUGAUGUGAGAUGUGUGUAUGUGAGAUGUGUGUGUGUGUGUGUGUGUGUGUGAUGUGAGUCACCCAAAGGUCCCUAUGUUAUUGAUUUUCAAAUGCACACUUUCACACACAAGGAUACACUCUUGCGGUCGCACUAGUGUGGAAUUCUCGGGUGUCAAGG
B3: ENSMUSG00000058297.27|Spock2 (ssRNA)
RNA: GGGAGUUCUACAGUCCGACGAUCGCUUCGAUAUCCGCAUGCUAAAGAGACCUGGACAACAGCAGGCAACUUAGCAAAUGGAUCCGGAAGUCAGUGCGGAGGACCCUGGCUCCAGUGGGGGAGGACUGGGGAGUGUGGCUUGUGUGUAUGUGUGAUAUGAGAUGUGUGUGUAUGAUGUGAGAUGUGAGUGUGUGAUGUGAGAUGUGUGUAUGUGAGAUGUGUGUGUGUGUGUGUGUGUGUGUGAUGUGAGUCACCCAAAGGUCCCUAUGUUAUUGAUUUUCAAAUGCACACUUUCACACACAAGCUCUUGCGGUCGCACUAGUGUGGAAUUCUCGGGUGUCAAGG
B4: ENSMUSG00000058297.28|Spock2|83:87;91:104;113:124;138:144;153:162;168:193 (ssRNA)
RNA: GGGAGUUCUACAGUCCGACGAUCGCUUCGAUAUCCGCAUGCUACCUGGACAACAGCAGGCAACUUAGCAAAUGGAUCCGGAAGUCAGUGCGGAGGACCCUGGCUCCAGUGGGGGAGGACUGGGGACACACGCUACACACAUACACACAUAUGAGAACACACACAUACAUGUGAGAUGUGACACACACAUGUGAGAACACACAUACUGAGAACACACACACACACACACACACACACAUGUGAGUCACCCAAAGGUCCCUAUGUUAUUGAUUUUCAAAUGCACACUUUCACACACAAGGAUACACUCUUGCGGUCGCACUAGUGUGGAAUUCUCGGGUGUCAAGG
B5: ENSMUSG00000058297.29|Spock2 (ssRNA)
RNA: GGGAGUUCUACAGUCCGACGAUCGCUUCGAUAUCCGCAUGCUACAACAGCAGGCAACUUAGCAAAUGGAUCCGGAAGUCAGUGCGGAGGACCCUGGCUCCAGUGGGGGAGGACUGGGGAGUGUGGCUUGUGUGUAUGUGUGAUAUGAGAUGUGUGUGUAUGAUGUGAGAUGUGAGUGUGUGAUGUGAGAUGUGUGUAUGUGAGAUGUGUGUGUGUGUGUGUGUGUGUGUGAUGUGAGUCACCCAAAGGUCCCUAUGUUAUUGAUUUUCAAAUGCACACUUUCACACACAAGGAUACACUAACACUCUUGCGGUCGCACUAGUGUGGAAUUCUCGGGUGUCAAGG
B6: ENSMUSG00000031028.414|Tub|94:98;228:232;234:246;252:260 (ssRNA)
RNA: GGGAGUUCUACAGUCCGACGAUCGCUUCGAUAUCCGCAUGCUAUUCUUUUUGGUCCUUGGCUGGGUAGCAAAUUGGUGAGAAGAGCAGCCUAGUCUGUAAGAGUGCAGGGCAGCUGGAACCUUAGGCAGCUCCUCUCAUACCUACCGGCUCCACACCCUAACACUCUCCACCCUCUGCUCCAAACCAGUUCUUCUGCAGAGUGGUGAUGUUAGCUUCCCCAGCUCCUCUCCAAGUCUAGCUUUUUCUGUCCUUCUGGCUCCAAGGUGCUCACACACACACACACACACACUGUCACACACACACUCUUGCGGUCGCACUAGUGUGGAAUUCUCGGGUGUCAAGG
B7: ENSMUSG00000031028.183|Tub (ssRNA)
RNA: GGGAGUUCUACAGUCCGACGAUCGCUUCGAUAUCCGCAUGCUAAGGGCACAUGUCUCUUGGUUACCUCACUGGUUAAUGGCAGAGUUGAGAACCUCAAAUUCUUUUGUUCCUACUGUUGCCCAGAAACUAGACUCUCUGACCUGCUAGGGUCUAUUCUGCAUGUCCUUUCUCUUCCCAGUUCCAGAGAUGAAACCCCUCCGAGUUAAUGUAUAAGGUUGGAAACCUUUCAGUAGGGAAUCAGGCAGUUCCCUGUUGAAAGUUGUCUGAGUUUUUGCACACCAUUCUGAUCUGAUGUGGCCUGUCUCUUGCGGUCGCACUAGUGUGGAAUUCUCGGGUGUCAAGG
B8: ENSMUSG00000028439.343|Fam219a (ssRNA)
RNA: GGGAGUUCUACAGUCCGACGAUCGCUUCGAUAUCCGCAUGCUACCAGUUCGCAUCCCCACCACUCAUCAUCUGGGCCCCAACGCUAGAACUCCCCCCACCGCAUCCCCACUGGGCUCUUUGACUCACCCUUCUAGAACAUGGGUGCCUCCUCUCUUUAGACUGCUGCCUUUGCCUCUGACUUCCUGUGGGAUUGAGAGCCAAGGGCCAGUGCCCUUGUGAGCGCACUAGUUCCGAAGCAGGCAAGGGCAUUAGGUGGUAUAUACAUAGCGGGUAGGGGUAGGAAGCUGGCAGCCUGCAGCUUCCUCUUGCGGUCGCACUAGUGUGGAAUUCUCGGGUGUCAAGG

Molecular target: TDP-43 (Homo sapiens, UniProt Q13148 1-414)
Sequence (Q13148 whole entry): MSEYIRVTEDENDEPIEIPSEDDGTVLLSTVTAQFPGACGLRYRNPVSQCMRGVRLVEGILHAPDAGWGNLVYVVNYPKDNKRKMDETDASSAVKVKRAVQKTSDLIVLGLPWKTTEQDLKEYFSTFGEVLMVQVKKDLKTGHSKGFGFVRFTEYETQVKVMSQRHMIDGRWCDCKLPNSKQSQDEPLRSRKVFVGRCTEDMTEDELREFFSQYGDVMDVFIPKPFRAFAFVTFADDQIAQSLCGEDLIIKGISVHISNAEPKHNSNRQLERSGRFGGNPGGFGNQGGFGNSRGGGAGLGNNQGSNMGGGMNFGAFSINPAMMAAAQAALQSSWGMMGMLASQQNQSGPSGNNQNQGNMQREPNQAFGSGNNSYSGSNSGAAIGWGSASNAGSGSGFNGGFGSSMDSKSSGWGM
Assay: RNA Bind-n-Seq with designed 260-mer pool; 25 mM Tris-HCl, 150 mM KCl, 3 mM MgCl2, BSA (printed 500 mg/mL), 20 units/mL SUPERase IN; pH not stated; 500 nM RNA pool, 1 h, 4 C; TDP-43 5, 50, 500 nM; high values mean tight binding
Settings: protein: recombinant; tags: SBP (GST cleaved off with PreScission; pGEX-GST-SBP)
Outline: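 For each oligo, R gives binding as its mapped-read-normalized abundance after pulldown divided by its abundance in input. Bead-captured SBP-tagged TDP-43 (5, 50 or 500 nM) was incubated with 500 nM of an in vitro-transcribed 260-nt 3′ UTR oligo pool for 1 h at 4 °C in 25 mM Tris-HCl, 150 mM KCl, 3 mM MgCl2, BSA and SUPERase IN on streptavidin beads. Washed, biotin-eluted RNA was reverse transcribed, PCR-amplified and sequenced.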

Going from B1 to B2, the binding signal rises from 0.868 R (bound/input frequency ratio) to 6.8 R (bound/input frequency ratio).

First: B3
Second: B4
The binding signal of the first is higher: 6.12 R (bound/input frequency ratio) for the first, 3.52 R (bound/input frequency ratio) for the second.

Compared with B5, B6 is lower in binding signal: 6.82 R (bound/input frequency ratio) for the first, 2.86 R (bound/input frequency ratio) for the second.

Compared with B7, B8 is lower in binding signal: 0.952 R (bound/input frequency ratio) for the first, 0.735 R (bound/input frequency ratio) for the second.
